The record followed here is paper PMC9911399, “Two distinct binding modes provide the RNA-binding protein RbFox with extraordinary sequence specificity”.

Positions count from the first letter of the chain named. In all, about 16,000 sequences were measured (“ka relative to ugcaugu”: median about 0.096, highest 2% from about 0.35 on). The sample holds the highest values, similar sequences and a random draw of the others, so the mix is not that of the screen.

T1: RBFOX1 RRM RbFoxmut (Fox-RRM*) (Homo sapiens, UniProt Q9NWB1 109-208, R118D;E147R;N151S;E152T)
T1 sequence: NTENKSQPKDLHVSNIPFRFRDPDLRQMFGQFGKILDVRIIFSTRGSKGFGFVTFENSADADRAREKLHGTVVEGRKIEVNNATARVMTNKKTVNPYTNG

B1: AGACUAU (DNA:RNA)
RNA: GGGAGACCGGAAUUCAGAUUGUCCAGACUAUUUAAAUCCCGUCGUAGCCACCA
DNA 1: CAATCTGAATTCCGGTCTCCC
DNA 2: TGGTGGCTACGACGGGATT
B2: CGUCGCC (DNA:RNA)
RNA: B1 RNA with A25C, A27U, U29G, A30C, U31C
DNA 1: CAATCTGAATTCCGGTCTCCC
DNA 2: TGGTGGCTACGACGGGATT
B3: UCACCUC (DNA:RNA)
RNA: B1 RNA with A25U, G26C, U29C, A30U, U31C
DNA 1: CAATCTGAATTCCGGTCTCCC
DNA 2: TGGTGGCTACGACGGGATT
B4: AAAAUUC (DNA:RNA)
RNA: B1 RNA with G26A, C28A, A30U, U31C
DNA 1: CAATCTGAATTCCGGTCTCCC
DNA 2: TGGTGGCTACGACGGGATT
B5: GAAUGGG (DNA:RNA)
RNA: B1 RNA with A25G, G26A, C28U, U29G, A30G, U31G
DNA 1: CAATCTGAATTCCGGTCTCCC
DNA 2: TGGTGGCTACGACGGGATT
B6: GUUAUGG (DNA:RNA)
RNA: B1 RNA with A25G, G26U, A27U, C28A, A30G, U31G
DNA 1: CAATCTGAATTCCGGTCTCCC
DNA 2: TGGTGGCTACGACGGGATT
B7: CGAAUGG (DNA:RNA)
RNA: B1 RNA with A25C, C28A, A30G, U31G
DNA 1: CAATCTGAATTCCGGTCTCCC
DNA 2: TGGTGGCTACGACGGGATT
B8: GUAAUGG (DNA:RNA)
RNA: B1 RNA with A25G, G26U, C28A, A30G, U31G
DNA 1: CAATCTGAATTCCGGTCTCCC
DNA 2: TGGTGGCTACGACGGGATT
B9: AGAAUGG (DNA:RNA)
RNA: B1 RNA with C28A, A30G, U31G
DNA 1: CAATCTGAATTCCGGTCTCCC
DNA 2: TGGTGGCTACGACGGGATT
B10: GAAAUGG (DNA:RNA)
RNA: B1 RNA with A25G, G26A, C28A, A30G, U31G
DNA 1: CAATCTGAATTCCGGTCTCCC
DNA 2: TGGTGGCTACGACGGGATT
B11: CGUAUGG (DNA:RNA)
RNA: B1 RNA with A25C, A27U, C28A, A30G, U31G
DNA 1: CAATCTGAATTCCGGTCTCCC
DNA 2: TGGTGGCTACGACGGGATT
B12: AGAAUUG (DNA:RNA)
RNA: B1 RNA with C28A, A30U, U31G
DNA 1: CAATCTGAATTCCGGTCTCCC
DNA 2: TGGTGGCTACGACGGGATT
B13: AGAUUGG (DNA:RNA)
RNA: B1 RNA with C28U, A30G, U31G
DNA 1: CAATCTGAATTCCGGTCTCCC
DNA 2: TGGTGGCTACGACGGGATT
B14: GGUAUGG (DNA:RNA)
RNA: B1 RNA with A25G, A27U, C28A, A30G, U31G
DNA 1: CAATCTGAATTCCGGTCTCCC
DNA 2: TGGTGGCTACGACGGGATT
B15: GGAAUGG (DNA:RNA)
RNA: B1 RNA with A25G, C28A, A30G, U31G
DNA 1: CAATCTGAATTCCGGTCTCCC
DNA 2: TGGTGGCTACGACGGGATT
B16: GUAUGGU (DNA:RNA)
RNA: B1 RNA with A25G, G26U, C28U, U29G, A30G
DNA 1: CAATCTGAATTCCGGTCTCCC
DNA 2: TGGTGGCTACGACGGGATT
B17: GGGCCAA (DNA:RNA)
RNA: B1 RNA with A25G, A27G, U29C, U31A
DNA 1: CAATCTGAATTCCGGTCTCCC
DNA 2: TGGTGGCTACGACGGGATT
B18: UUCGUCU (DNA:RNA)
RNA: B1 RNA with A25U, G26U, A27C, C28G, A30C
DNA 1: CAATCTGAATTCCGGTCTCCC
DNA 2: TGGTGGCTACGACGGGATT
B19: GGACUAG (DNA:RNA)
RNA: B1 RNA with A25G, U31G
DNA 1: CAATCTGAATTCCGGTCTCCC
DNA 2: TGGTGGCTACGACGGGATT
B20: ACCCGUU (DNA:RNA)
RNA: B1 RNA with G26C, A27C, U29G, A30U
DNA 1: CAATCTGAATTCCGGTCTCCC
DNA 2: TGGTGGCTACGACGGGATT
B21: AUGGCUC (DNA:RNA)
RNA: B1 RNA with G26U, A27G, C28G, U29C, A30U, U31C
DNA 1: CAATCTGAATTCCGGTCTCCC
DNA 2: TGGTGGCTACGACGGGATT
B22: UAUUUAA (DNA:RNA)
RNA: B1 RNA with A25U, G26A, A27U, C28U, U31A
DNA 1: CAATCTGAATTCCGGTCTCCC
DNA 2: TGGTGGCTACGACGGGATT
B23: AGCAGCG (DNA:RNA)
RNA: B1 RNA with A27C, C28A, U29G, A30C, U31G
DNA 1: CAATCTGAATTCCGGTCTCCC
DNA 2: TGGTGGCTACGACGGGATT
B24: GAAUGGC (DNA:RNA)
RNA: B1 RNA with A25G, G26A, C28U, U29G, A30G, U31C
DNA 1: CAATCTGAATTCCGGTCTCCC
DNA 2: TGGTGGCTACGACGGGATT
B25: CGAUGGC (DNA:RNA)
RNA: B1 RNA with A25C, C28U, U29G, A30G, U31C
DNA 1: CAATCTGAATTCCGGTCTCCC
DNA 2: TGGTGGCTACGACGGGATT
B26: GAUUGGC (DNA:RNA)
RNA: GGGAGACCGGAAUUCAGAUUGUCCGAUUGGCUUAAAUCCCGUCGUAGCCACCA
DNA 1: CAATCTGAATTCCGGTCTCCC
DNA 2: TGGTGGCTACGACGGGATT
B27: GAAUGGU (DNA:RNA)
RNA: B26 RNA with U27A, C31U
DNA 1: CAATCTGAATTCCGGTCTCCC
DNA 2: TGGTGGCTACGACGGGATT
B28: GAUGGUU (DNA:RNA)
RNA: B26 RNA with U28G, G30U, C31U
DNA 1: CAATCTGAATTCCGGTCTCCC
DNA 2: TGGTGGCTACGACGGGATT
B29: GGAUGGU (DNA:RNA)
RNA: B26 RNA with A26G, U27A, C31U
DNA 1: CAATCTGAATTCCGGTCTCCC
DNA 2: TGGTGGCTACGACGGGATT
B30: GAGAAAU (DNA:RNA)
RNA: B1 RNA with A25G, G26A, A27G, C28A, U29A
DNA 1: CAATCTGAATTCCGGTCTCCC
DNA 2: TGGTGGCTACGACGGGATT
B31: GAACCCG (DNA:RNA)
RNA: B1 RNA with A25G, G26A, U29C, A30C, U31G
DNA 1: CAATCTGAATTCCGGTCTCCC
DNA 2: TGGTGGCTACGACGGGATT

This test concerns the target T1, RBFOX1 RRM RbFoxmut (Fox-RRM*). As to the kind of experiment: EMSA; HiTS-Eq, 1 nM pool, 10 min; buffer printed only for the single-RNA assays: 10 mM Tris pH 7.5, 150 mM NaCl, 3.4 mM EDTA, 0.001% NP-40, 30 C. The settings on record: tags: His6 N-terminal (pET28a); label: 5' 32P. In outline:
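Relative association constants, normalised to the cognate motif, were derived by comparing read counts of each RNA species with those of the control reaction. The RNA sequenced was the free fraction, separated by 8% native PAGE after a 10 min equilibration in 50 µL of 1 nM 5′-radiolabelled RNA (7 randomized nucleotides) with increasing concentrations of purified wild-type or mutant RbFox RRM.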
Consider B1, for which the binding signal is 0.0902 KA relative to UGCAUGU.

Consider B2, for which the binding signal is 0.0841 KA relative to UGCAUGU.

B3: the binding signal was 0.0699 KA relative to UGCAUGU.

As to B4, the binding signal is 0.0842 KA relative to UGCAUGU.

For B5, the binding signal is 0.21 KA relative to UGCAUGU.

As to B6, the binding signal was 0.123 KA relative to UGCAUGU.

In the case of B7, the binding signal was 0.72 KA relative to UGCAUGU.

As for B8, the binding signal is 0.0836 KA relative to UGCAUGU.

Consider B9, for which the binding signal is 0.541 KA relative to UGCAUGU.

Turning to B10, the binding signal is 0.0639 KA relative to UGCAUGU.

B11: the binding signal was 0.261 KA relative to UGCAUGU.

Regarding B12, the binding signal is 0.129 KA relative to UGCAUGU.

As to B13, the binding signal was 0.125 KA relative to UGCAUGU.

On to B14, for which the binding signal is 0.419 KA relative to UGCAUGU.

In the case of B15, the binding signal was 0.724 KA relative to UGCAUGU.

As for B16, the binding signal was 0.325 KA relative to UGCAUGU.

For the molecule B17, the binding signal was 0.0698 KA relative to UGCAUGU.

Consider B18, for which the binding signal is 0.0697 KA relative to UGCAUGU.

B19: the binding signal was 0.0756 KA relative to UGCAUGU.

For B20, the binding signal is 0.0752 KA relative to UGCAUGU.

Regarding B21, the binding signal is 0.111 KA relative to UGCAUGU.

Regarding B22, the binding signal was 0.0892 KA relative to UGCAUGU.

Consider B23, for which the binding signal was 0.113 KA relative to UGCAUGU.

For B24, the binding signal is 0.592 KA relative to UGCAUGU.

With B25, the binding signal is 0.101 KA relative to UGCAUGU.

Consider B26, for which the binding signal was 0.145 KA relative to UGCAUGU.

In the case of B27, the binding signal is 0.748 KA relative to UGCAUGU.

Turning to B28, the binding signal was 0.0937 KA relative to UGCAUGU.

As for B29, the binding signal is 0.201 KA relative to UGCAUGU.

As for B30, the binding signal is 0.0893 KA relative to UGCAUGU.

Turning to B31, the binding signal is 0.0645 KA relative to UGCAUGU.
